DT40 TDP1 no CPT: qHTS for Inhibitors of human tyrosyl-DNA phosphodiesterase 1 (TDP1): qHTS in cells in absence of CPT; DT40 Tdp1-/- hTDP1 cells, no CPT, ATP luminescence, 48 h; Potency, µM (top dose mostly 46.2 µM), for inactives: top-dose activity change, negative = growth inhibition, hits mostly inhibitors; 15% of 420,000 active; AID 686978, 2013; also: potency is read from the fitted curve at half-maximal effect; nearly all actives have a fitted effect of over 55% in size
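A cellular qHTS used chicken DT40 cells lacking endogenous Tdp1 but carrying stably transfected human TDP1. Compounds were applied without camptothecin, and cell growth kinetics were judged by ATP-dependent luminescence after ≥48 hr.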
IL1B secr inh: inhibitors of inflammasome signaling (IL-1 beta secretion) | AID 743279 | activity change, % at 57.5 µM | THP-1 LPS/ATP IL-1B secretion, AlphaLISA, 16 h; active compounds read low | 4.7% of 360,000 active; in the data active = activity change below about -50%; inconclusive = mostly about -30% to -49%
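THP-1 cells pretreated 1 hr with compounds (up to 57.5 uM final), then stimulated with LPS (250 ng/mL final) plus ATP (1.25 mM final); secreted IL-1B measured by AlphaLISA after 16 hr, decreased signal indicating inhibition.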
TDP1 cell CPT: growth inhibition of DT40 Tdp1-/-;hTDP1 cells with camptothecin (screen for TDP1 inhibitors); 12% of 420,000 active; AID 686979; Potency, µM (highest dose often 46.2 µM), for the others: at the top dose activity change, negative = growth inhibition, most hits filed as inhibitors; chicken DT40 Tdp1-/-;hTDP1 cells + 20 nM CPT, ATP luminescence, 48 h; also: potency is read from the fitted curve at half-maximal effect; nearly all actives have a fitted effect of over 55% in size
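Chicken DT40 Tdp1-/- cells complemented with human TDP1, 400 cells/well, exposed to compounds plus 20 nM camptothecin for at least 48 h at 37 C; viability read as ATP content by CellTiter-Glo luminescence.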
HT1080 IDH1KD tx: toxicity to HT-1080 IDH1 knockdown cells (counter line). HT-1080 IDH1 knockdown viability, ATP luminescence, 48 h. 2% of 360,000 active. Potency, µM (top dose mostly 46.1 µM), inactives show at the top dose activity, negative = toxicity, usual class: cytotoxic;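 also: potency is read from the fitted curve at half-maximal effect; 0% = DMSO wells and -100% = cell-free medium wells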
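Using the IDH1-knockdown HT-1080 line run in the same batch and compound series as the NT line, viability after 48 h at 37 °C was determined by CellTiter-Glo luminescence and expressed as % activity.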
HT1080NT lethal: kills 2HG-producing HT-1080-NT fibrosarcoma cells; HT-1080-NT fibrosarcoma viability, CellTiter-Glo ATP luminescence, 48 h; Potency, µM (series often up to 46.1 µM), without a hit: at the highest dose activity, negative = less viability, usual class: cytotoxic; 1.6% of 360,000 active;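 also: NT is the 2HG producing partner of a matched IDH1 knockdown line; potency is read from the fitted curve at half-maximal effect; 0% = DMSO-treated cells and -100% = media-only wells without cells; nearly all actives have a fitted effect of over 55% in size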
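Read-out is CellTiter-Glo luminescence after 10 minutes at room temperature, following 48 hours' compound treatment of HT-1080-NT cells (750 cells/well, RPMI, 5% FBS, 37 degrees C).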
Numbers without * were called inactive; ? = inconclusive; · = no result shown; ! = not active in a repeat. A selection: hits, their analogues and other compounds. The true share with any hit is near 19%. Unless noted, calls follow the shape of the dose curve; as a rule, active = well fitted curve in the direction sought with a large enough effect; inconclusive = small, poorly fitted or top-dose-only effect, or another doubt; inactive = no such curve, though single readings can be large; an effect the other way counts as inactive or inconclusive. Unless noted, % is scaled to controls: 0 for no effect and ±100 for the full control effect.

SMILES	DT40 TDP1 no CPT	IL1B secr inh	TDP1 cell CPT	HT1080 IDH1KD tx	HT1080NT lethal
Cn1c(=O)c2sccc2n2c(CCCC(=O)Nc3ccc(Cl)cc3)nnc12	?	·	21µM*	·	·
COc1nc(-c2ccccc2)nc(C)c1CC(=O)O	-2%	-13	11%	0%	17%
COc1cccc(C=NNc2nc3ccccc3s2)c1OC	?	25	2%	-19%	?
O=C1CCCC2=C1C(c1ccco1)Nc1ccc3ccccc3c12 (configuration not stated)	18µM*	-13	21µM*	?	-10%
COc1ccc(CCC(=O)O)cc1	-2%	·	-4%	·	·
CC(=O)N1CCC2(CC1)CN(Cc1cc(C(F)(F)F)cc(C(F)(F)F)c1)C2	-16%	·	0%	·	·
COc1ccc(S(=O)(=O)N2CCCCC2)cc1	-4%	6	-18%	-2%	-2%
O=C(/C=C/c1cccc([N+](=O)[O-])c1)NCCSCc1cccc(Cl)c1	?	?	?	2%	3%
CCOC(=O)c1ccc(NC(=S)N(CCCN2CCN(C)CC2)Cc2cccs2)cc1	-14%	?	-28%	?	?
O=c1[nH]c(=O)n(Cc2ccco2)c2c1C(C(F)(F)F)(C(F)(F)F)N=C(CCc1ccccc1)N2	?	?	18µM*	10µM*	?
Cc1cccc(N2CCN(CC(O)COc3ccc(Cl)cc3)CC2)c1 (configuration not stated)	13µM*	?	?	-1%	2%
CCOc1ccccc1NC(=O)Cn1c(=O)n(CCC(C)C)c(=O)c2cccnc21	-14%	·	-9%	·	·
CC(C)C(NC(=O)C12CC3CC(CC(C3)C1)C2)C(=O)N/N=C/C1=C(N2CCOCC2)C(=C\c2ccc([N+](=O)[O-])cc2)/CC1 (configuration not stated)	-24%	-6	-22%	5%	12%
O=[N+]([O-])c1ccc(NN=Cc2cccc3ccccc23)cc1	?	-12	?	-7%	-2%
CC(CNS(=O)(=O)c1cc(Cl)ccc1Cl)CN(C)C (configuration not stated)	2%	11	1%	19%	11%
Cc1ccc2c(c1)c1c(n2CC2COC(C)(C)O2)C(=O)CCC1 (configuration not stated)	-28%	-22	-24%	4%	3%
CCCc1nn2c(=O)cc(COC(=O)CNC(=O)COc3ccc(C)cc3)nc2s1	-11%	·	0%	·	·
O=C(NCc1ccco1)C(C(=O)c1ccccc1)n1ccccc1=O (configuration not stated)	?	-1	0%	-2%	-3%
Cc1cc(Nc2cccc(O)c2)c2cccc(Br)c2n1	-28%	·	-24%	·	·
COc1cccc(-c2nn(-c3ccccc3)cc2/C=C(/NC(=O)c2ccccc2)C(=O)O)c1	6%	-4	-25%	-7%	-4%
CCOC(=O)c1c(C)oc2c1c(CN1CCN(CCO)CC1)c(O)c1ccccc12	?	-98*	?	?	?
CCCCn1c(=O)[nH]c(=O)c2c1nc(-c1ccc(C)c([N+](=O)[O-])c1)n2CC	21µM*	-18	?	-11%	-16%
Cc1nc2c(sc3nc(N4CCOCC4)c4c(c32)CC(C)(C)OC4)c(-c2ccccc2)c1C(=O)O	?	-10	26µM*	1%	11%
O=C(CN1C(=O)S/C(=C\c2cccc(Cl)c2)C1=O)NC1C=CS(=O)(=O)C1 (configuration not stated)	-17%	-67*	?	6%	-1%
CN(C)c1ccc(O)c2c1C[C@H]1C[C@H]3[C@H](N(C)C)C(=O)C(C(N)=O)=C(O)[C@@]3(O)C(=O)C1=C2O	21µM*!	·	6.5µM*	·	·
SMILES	DT40 TDP1 no CPT	IL1B secr inh	TDP1 cell CPT	HT1080 IDH1KD tx	HT1080NT lethal
O=C1c2ccccc2CCC12OC2c1ccncc1 (configuration not stated)	2.9µM*	-20	-16%	-15%	2%
COc1ccc(NC(=O)c2ccccc2-c2ccc(C(F)(F)F)cc2)cc1S(=O)(=O)N1CCOCC1	?	-1	7%	-9%	0%
CCn1c(SC(=O)NC2CCCCC2)nnc1-c1cccs1	23µM*	-20	21µM*	0%	-2%
Cc1ccc(/C=C/c2onc(C)c2S(=O)(=O)N2CCC(C(=O)N3CCN(C)CC3)CC2)cc1	23µM*	·	?	?	?
Cn1c2ccccc2c2cc(C(=O)NNC(=O)CCl)sc21	9.2µM*	-133*	3.7µM*	21µM*	?
O=C(N/N=C/C=C/c1ccccc1)c1cccc(Br)c1	21µM*	-26	?	?	?
Nc1nc(SCc2ccc(Cl)cc2Cl)c2ncn(C3OC(CO)C(O)C3O)c2n1 (configuration not stated)	-25%	-13	17%	-8%	-7%
COC(=O)[C@H](C)NC(=O)c1cc2c(cn1)[nH]c1ccccc12	18µM*	-85*	18µM*	-3%	18%
Cc1ccc(S(=O)(=O)NCCCCCC(=O)Nc2cccc(C)c2)cc1	?	-6	-29%	-2%	2%
COc1ccc(C(O)Cn2ccsc2=NC(C)=O)cc1 (configuration not stated)	?	26	23µM*	12µM*	?
COc1cc2c(c(OC)c1OC)-c1ccc(NCc3ccccc3)c(=O)cc1C(NC(C)=O)CC2 (configuration not stated)	0.92µM*	85	0.92µM*	2.3µM*	3.7µM*
CCCCS/C(=C(/C#N)C(N)=O)c1cc2c([nH]1)CCCC2	?	-66*	21µM*	3%	0%
O=C(Nc1ccccc1)/C(=C\c1ccc(F)cc1)NC(=O)c1ccco1	-1%	1	4%	13%	12%
Cc1ccccc1SCC(=O)Nc1cc(C(F)(F)F)ccc1N1CCOCC1	?	-70*	?	0%	3%
S=C(Nc1ccccc1)Nc1nc2ccccc2n1CCOc1ccc(Cl)cc1	16µM*	-88*	21µM*	?	?
O=C(CCOc1ccccc1)NO	11µM*	·	10µM*	-2%	-1%
Cc1ccc(-n2ccn(CC(=O)NCCc3ccccc3)c(=O)c2=O)cc1C	-22%	-11	-29%	0%	6%
O=C(COc1ccccc1)Nc1nc(-c2ccc(S(=O)(=O)N3CCOCC3)cc2)cs1	?	-1	?	-20%	-10%
COc1cc2c(C(=O)N3CCOCC3)c(CSc3ccccc3)n(C)c2cc1Br	?	38	?	?	?
C=CCN1C(=O)C(O)(CC(=O)c2ccc(N)cc2)c2ccccc21 (configuration not stated)	?	-9	?	-8%	7%
COc1cc(C(=O)NCC(c2ccco2)N2CCc3ccccc3C2)cc(OC)c1OC (configuration not stated)	?	-2	?	1%	3%
O=C(Oc1cccc(/C=N/Nc2nc(N3CCOCC3)nc(N3CCOCC3)n2)c1)c1ccco1	?	-14	?	9%	2%
c1ccc(CCNc2c3c(nc4ncnn24)CCC3)cc1	?	-10	?	-6%	2%

Compound activity deposited in PubChem by National Center for Advancing Translational Sciences (NCATS).
